# Residue numbers refer to the chain shown, from its start.
# Key:
# Experiment in all cases: PBM; 200 nM protein, PBS
# Details in all cases: dsDNA, one strand shown
# VENTX [1] = biological target: T1, VENTX (Homo sapiens, UniProt O95231 78-163, R121Q)
# T1 sequence: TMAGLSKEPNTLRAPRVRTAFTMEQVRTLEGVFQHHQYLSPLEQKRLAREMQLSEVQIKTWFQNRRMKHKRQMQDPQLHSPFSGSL
# VENTX [2] = biological target: T2, VENTX (Homo sapiens, UniProt O95231 78-163)
# T2 sequence: T1 sequence with Q44R
# VENTX [3] = biological target: T3, VENTX (Homo sapiens, UniProt O95231 78-163, Y115F)
# T3 sequence: T1 sequence with Y38F, Q44R
# HOXA7 [4] = biological target: HOXA7 (Homo sapiens, UniProt P31268 116-202)
# HOXA7 (Homo sapiens, UniProt P31268 116-202), sequence (P31268 116-202): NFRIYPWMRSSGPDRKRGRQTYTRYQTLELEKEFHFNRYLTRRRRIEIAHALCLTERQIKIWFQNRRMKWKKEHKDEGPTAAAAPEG
# HOXB6 [5] = biological target: HOXB6 (Homo sapiens, UniProt P17509 132-218, K202E)
# HOXB6 (Homo sapiens, UniProt P17509 132-218, K202E), sequence (P17509 132-218 K202E): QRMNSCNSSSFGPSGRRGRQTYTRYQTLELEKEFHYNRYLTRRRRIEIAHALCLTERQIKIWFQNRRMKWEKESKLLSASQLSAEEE
# HOXA2 [6] = biological target: HOXA2 (Homo sapiens, UniProt O43364 129-215, R185K)
# HOXA2 (Homo sapiens, UniProt O43364 129-215, R185K), sequence (O43364 129-215 R185K): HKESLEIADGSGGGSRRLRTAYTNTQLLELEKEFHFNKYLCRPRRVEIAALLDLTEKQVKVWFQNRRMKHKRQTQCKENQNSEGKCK
# VAX1 [7] = biological target: VAX1 (Homo sapiens, UniProt Q5SQQ9 86-172)
# VAX1 (Homo sapiens, UniProt Q5SQQ9 86-172), sequence (Q5SQQ9 86-172): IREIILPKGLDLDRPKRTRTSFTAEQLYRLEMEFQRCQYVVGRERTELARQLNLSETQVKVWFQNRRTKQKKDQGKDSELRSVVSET
# VAX1 [8] = biological target: VAX1 (Homo sapiens, UniProt Q5SQQ9 86-172, T142I)
# VAX1 (Homo sapiens, UniProt Q5SQQ9 86-172, T142I), sequence (Q5SQQ9 86-172 T142I): as the sequence (Q5SQQ9 86-172) above, with T57I counted along it
# HOXA7 [9] = biological target: HOXA7 (Homo sapiens, UniProt P31268 116-202, W177C)
# HOXA7 (Homo sapiens, UniProt P31268 116-202, W177C), sequence (P31268 116-202 W177C): as the sequence (P31268 116-202) above, with W62C counted along it
# VAX1 [10] = biological target: VAX1 (Homo sapiens, UniProt Q5SQQ9 86-172, K157R)
# VAX1 (Homo sapiens, UniProt Q5SQQ9 86-172, K157R), sequence (Q5SQQ9 86-172 K157R): as the sequence (Q5SQQ9 86-172) above, with K72R counted along it
# HOXB6 [11] = biological target: HOXB6 (Homo sapiens, UniProt P17509 132-218)
# HOXB6 (Homo sapiens, UniProt P17509 132-218), sequence (P17509 132-218): as the sequence (P17509 132-218 K202E) above, with E71K counted along it
# ALX4 [12] = biological target: ALX4 (Homo sapiens, UniProt Q9H161 200-286)
# ALX4 (Homo sapiens, UniProt Q9H161 200-286), sequence (Q9H161 200-286): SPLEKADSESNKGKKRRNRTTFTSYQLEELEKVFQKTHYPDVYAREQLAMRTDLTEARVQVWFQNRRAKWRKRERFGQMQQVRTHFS
# ALX4 [13] = biological target: ALX4 (Homo sapiens, UniProt Q9H161 200-286, Q225E)
# ALX4 (Homo sapiens, UniProt Q9H161 200-286, Q225E), sequence (Q9H161 200-286 Q225E): as the sequence (Q9H161 200-286) above, with Q26E counted along it
# HOXA2 [14] = biological target: HOXA2 (Homo sapiens, UniProt O43364 129-215, R185T)
# HOXA2 (Homo sapiens, UniProt O43364 129-215, R185T), sequence (O43364 129-215 R185T): as the sequence (O43364 129-215 R185K) above, with K57T counted along it
# MSX2 [15] = biological target: MSX2 (Homo sapiens, UniProt P35548 130-214, R199I)
# MSX2 (Homo sapiens, UniProt P35548 130-214, R199I), sequence (P35548 130-214 R199I): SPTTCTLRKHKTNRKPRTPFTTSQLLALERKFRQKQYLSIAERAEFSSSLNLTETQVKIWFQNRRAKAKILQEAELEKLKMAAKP
# MSX2 [16] = biological target: MSX2 (Homo sapiens, UniProt P35548 130-214)
# MSX2 (Homo sapiens, UniProt P35548 130-214), sequence (P35548 130-214): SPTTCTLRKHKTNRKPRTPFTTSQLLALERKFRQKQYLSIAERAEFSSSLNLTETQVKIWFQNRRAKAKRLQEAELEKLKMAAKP
# MSX2 [17] = biological target: MSX2 (Homo sapiens, UniProt P35548 130-214, F161Y)
# MSX2 (Homo sapiens, UniProt P35548 130-214, F161Y), sequence (P35548 130-214 F161Y): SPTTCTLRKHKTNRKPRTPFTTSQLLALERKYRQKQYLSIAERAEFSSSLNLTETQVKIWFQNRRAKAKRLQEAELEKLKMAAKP
# HOXA2 [18] = biological target: HOXA2 (Homo sapiens, UniProt O43364 129-215, Y150S)
# HOXA2 (Homo sapiens, UniProt O43364 129-215, Y150S), sequence (O43364 129-215 Y150S): as the sequence (O43364 129-215 R185K) above, with Y22S, K57R counted along it
# HOXA2 [19] = biological target: HOXA2 (Homo sapiens, UniProt O43364 129-215)
# HOXA2 (Homo sapiens, UniProt O43364 129-215), sequence (O43364 129-215): as the sequence (O43364 129-215 R185K) above, with K57R counted along it
# HOXC10 [20] = biological target: HOXC10 (Homo sapiens, UniProt Q9NYD6 254-340)
# HOXC10 (Homo sapiens, UniProt Q9NYD6 254-340), sequence (Q9NYD6 254-340): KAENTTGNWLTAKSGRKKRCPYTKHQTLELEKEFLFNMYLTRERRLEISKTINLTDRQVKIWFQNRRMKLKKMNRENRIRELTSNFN
# ALX1 [21] = biological target: ALX1 (Homo sapiens, UniProt Q15699 118-204, L144V)
# ALX1 (Homo sapiens, UniProt Q15699 118-204, L144V), sequence (Q15699 118-204 L144V): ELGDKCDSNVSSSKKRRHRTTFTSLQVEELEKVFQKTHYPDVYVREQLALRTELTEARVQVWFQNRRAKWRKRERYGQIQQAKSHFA
# ALX3 [22] = biological target: ALX3 (Homo sapiens, UniProt O95076 139-225, N203Q)
# ALX3 (Homo sapiens, UniProt O95076 139-225, N203Q), sequence (O95076 139-225 N203Q): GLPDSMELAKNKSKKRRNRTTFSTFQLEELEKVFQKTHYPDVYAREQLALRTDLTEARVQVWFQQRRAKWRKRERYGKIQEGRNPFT
# ALX1 [23] = biological target: ALX1 (Homo sapiens, UniProt Q15699 118-204, L144R)
# ALX1 (Homo sapiens, UniProt Q15699 118-204, L144R), sequence (Q15699 118-204 L144R): as the sequence (Q15699 118-204 L144V) above, with V27R counted along it
# HOXC10 [24] = biological target: HOXC10 (Homo sapiens, UniProt Q9NYD6 254-340, K271E)
# HOXC10 (Homo sapiens, UniProt Q9NYD6 254-340, K271E), sequence (Q9NYD6 254-340 K271E): as the sequence (Q9NYD6 254-340) above, with K18E counted along it
# ALX3 [25] = biological target: ALX3 (Homo sapiens, UniProt O95076 139-225)
# ALX3 (Homo sapiens, UniProt O95076 139-225), sequence (O95076 139-225): as the sequence (O95076 139-225 N203Q) above, with Q65N counted along it
# ALX3 [26] = biological target: ALX3 (Homo sapiens, UniProt O95076 139-225, L168Q)
# ALX3 (Homo sapiens, UniProt O95076 139-225, L168Q), sequence (O95076 139-225 L168Q): as the sequence (O95076 139-225 N203Q) above, with L30Q, Q65N counted along it
# ALX3 [27] = biological target: ALX3 (Homo sapiens, UniProt O95076 139-225, L168V)
# ALX3 (Homo sapiens, UniProt O95076 139-225, L168V), sequence (O95076 139-225 L168V): as the sequence (O95076 139-225 N203Q) above, with L30V, Q65N counted along it
# ALX1 [28] = biological target: ALX1 (Homo sapiens, UniProt Q15699 118-204)
# ALX1 (Homo sapiens, UniProt Q15699 118-204), sequence (Q15699 118-204): as the sequence (Q15699 118-204 L144V) above, with V27L counted along it
# ALX3 [29] = biological target: ALX3 (Homo sapiens, UniProt O95076 139-225, N203S)
# ALX3 (Homo sapiens, UniProt O95076 139-225, N203S), sequence (O95076 139-225 N203S): as the sequence (O95076 139-225 N203Q) above, with Q65S counted along it
sequence,measurement,setting,value
AAATCTAC,binding signal,VENTX [1],"9.32 upbm affinity estimate (log intensity, higher = more binding, comparable within an allelic series)"
same,binding signal,VENTX [2],"9.65 upbm affinity estimate (log intensity, higher = more binding, comparable within an allelic series)"
AAATATCT,binding signal,VENTX [1],"9.87 upbm affinity estimate (log intensity, higher = more binding, comparable within an allelic series)"
same,binding signal,VENTX [2],"10 upbm affinity estimate (log intensity, higher = more binding, comparable within an allelic series)"
same,binding signal,VENTX [3],"9.74 upbm affinity estimate (log intensity, higher = more binding, comparable within an allelic series)"
GCCCATTA,binding signal,VENTX [1],"12.1 upbm affinity estimate (log intensity, higher = more binding, comparable within an allelic series)"
same,binding signal,VENTX [2],"13 upbm affinity estimate (log intensity, higher = more binding, comparable within an allelic series)"
same,binding signal,HOXA7 [4],"11.3 upbm affinity estimate (log intensity, higher = more binding, comparable within an allelic series)"
same,binding signal,VENTX [3],"11.8 upbm affinity estimate (log intensity, higher = more binding, comparable within an allelic series)"
same,binding signal,HOXB6 [5],"9.82 upbm affinity estimate (log intensity, higher = more binding, comparable within an allelic series)"
same,binding signal,HOXA2 [6],"13.1 upbm affinity estimate (log intensity, higher = more binding, comparable within an allelic series)"
same,binding signal,VAX1 [7],"12.8 upbm affinity estimate (log intensity, higher = more binding, comparable within an allelic series)"
same,binding signal,VAX1 [8],"12.2 upbm affinity estimate (log intensity, higher = more binding, comparable within an allelic series)"
same,binding signal,HOXA7 [9],"8.75 upbm affinity estimate (log intensity, higher = more binding, comparable within an allelic series)"
same,binding signal,VAX1 [10],"12.5 upbm affinity estimate (log intensity, higher = more binding, comparable within an allelic series)"
same,binding signal,HOXB6 [11],"11.8 upbm affinity estimate (log intensity, higher = more binding, comparable within an allelic series)"
CCGAGGGC,binding signal,VENTX [1],"7.98 upbm affinity estimate (log intensity, higher = more binding, comparable within an allelic series)"
same,binding signal,VENTX [2],"8.24 upbm affinity estimate (log intensity, higher = more binding, comparable within an allelic series)"
same,binding signal,ALX4 [12],"8.14 upbm affinity estimate (log intensity, higher = more binding, comparable within an allelic series)"
same,binding signal,VENTX [3],"8.11 upbm affinity estimate (log intensity, higher = more binding, comparable within an allelic series)"
same,binding signal,ALX4 [13],"8.07 upbm affinity estimate (log intensity, higher = more binding, comparable within an allelic series)"
same,binding signal,HOXA2 [14],"7.12 upbm affinity estimate (log intensity, higher = more binding, comparable within an allelic series)"
same,binding signal,MSX2 [15],"9.49 upbm affinity estimate (log intensity, higher = more binding, comparable within an allelic series)"
same,binding signal,HOXA2 [6],"10.3 upbm affinity estimate (log intensity, higher = more binding, comparable within an allelic series)"
same,binding signal,MSX2 [16],"9.42 upbm affinity estimate (log intensity, higher = more binding, comparable within an allelic series)"
same,binding signal,MSX2 [17],"9.43 upbm affinity estimate (log intensity, higher = more binding, comparable within an allelic series)"
same,binding signal,HOXA2 [18],"10.3 upbm affinity estimate (log intensity, higher = more binding, comparable within an allelic series)"
same,binding signal,HOXA2 [19],"7.2 upbm affinity estimate (log intensity, higher = more binding, comparable within an allelic series)"
CTGGCGCA,binding signal,VENTX [1],"8.11 upbm affinity estimate (log intensity, higher = more binding, comparable within an allelic series)"
same,binding signal,VENTX [2],"8.09 upbm affinity estimate (log intensity, higher = more binding, comparable within an allelic series)"
same,binding signal,HOXC10 [20],"9.99 upbm affinity estimate (log intensity, higher = more binding, comparable within an allelic series)"
same,binding signal,VENTX [3],"8.2 upbm affinity estimate (log intensity, higher = more binding, comparable within an allelic series)"
same,binding signal,ALX1 [21],"6.29 upbm affinity estimate (log intensity, higher = more binding, comparable within an allelic series)"
same,binding signal,ALX3 [22],"7.76 upbm affinity estimate (log intensity, higher = more binding, comparable within an allelic series)"
same,binding signal,ALX1 [23],"6.21 upbm affinity estimate (log intensity, higher = more binding, comparable within an allelic series)"
same,binding signal,HOXC10 [24],"10 upbm affinity estimate (log intensity, higher = more binding, comparable within an allelic series)"
same,binding signal,ALX3 [25],"7.58 upbm affinity estimate (log intensity, higher = more binding, comparable within an allelic series)"
same,binding signal,ALX3 [26],"7.71 upbm affinity estimate (log intensity, higher = more binding, comparable within an allelic series)"
same,binding signal,ALX3 [27],"7.74 upbm affinity estimate (log intensity, higher = more binding, comparable within an allelic series)"
same,binding signal,ALX1 [28],"6.24 upbm affinity estimate (log intensity, higher = more binding, comparable within an allelic series)"
same,binding signal,ALX3 [29],"7.82 upbm affinity estimate (log intensity, higher = more binding, comparable within an allelic series)"

# Reference: paper PMC11006913
